# The full list was thinned out, with hits kept by preference.
# KDM5B inhibitor = KDM5B demethylase inhibition; 2.6% of 220,000 active; Q9UGL1; Potency, µM (doses to about 57.7 µM), usual class: inhibitors; KDM5B demethylase, FDH-coupled NADH fluorescence (FDH is formaldehyde dehydrogenase); active = well fitted inhibition curve with a large enough effect; also: 0% is about no effect; nearly all actives have a fitted effect of over 70% in size
#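 KDM5BΔAP (200 nM final) in 50 mM HEPES pH 7.5, 0.01% Tween-20 was preincubated 10 min at RT with compound over a concentration range. Substrate mix (H3K4me3 12.5 µM, α-KG 25 µM, Fe²⁺, ascorbate, NAD⁺, FDH) was added, and NADH fluorescence change over 30 min gave dose-response curves.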
# Starred values were filed as active, the others as inactive; i = inactive. Potency is read from the fitted curve at half-maximal effect.
SMILES,KDM5B inhibitor
CS(=O)(=O)N1C[C@H]2CCN(Cc3ccc[nH]3)C[C@H]21,14.1µM*
O=C(Nc1cccc(F)c1)N1C[C@@H]2C[C@H](C1)c1c(-c3ccc(Cl)cc3)ccc(=O)n1C2,i
CC(NC(C)c1ccc(Cl)cc1)C(=O)c1c[nH]c2ccccc12 (stereo unspecified),i
COc1ccc(CCN(C)Cc2cc(C(C)(C)C)c(O)c(C(C)(C)C)c2)cc1OC,i
CC(C)C(C)NC(=O)COC(=O)c1cn(C)c2ccccc12 (stereo unspecified),i
CN(C)C(=O)Oc1ccc2c(=O)c(-c3ccc(Br)cc3)coc2c1,i
O=c1oc2ccccc2c(O)c1C(c1ccccc1)c1c(O)c2ccccc2oc1=O,i
Clc1ccc(-c2ccc(CNC3CN4CCC3CC4)o2)c(Cl)c1 (stereo unspecified),i
Cc1c(C=O)c(C)n(C(C)C)c1C,i
